The list is not random: actives were taken first. Their share in the collection is about 3.1%.
VDR inhibitor: inhibitors of human vitamin D receptor. VDR-SRC2-3 peptide fluorescence polarization, 2 h. 0.93% of 400,000 active. AID 504847. P11473. Potency, µM, hits mostly inhibitors
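VDR–SRC2-3 interaction, FP format. Cmpds 23 nl via pintool, brief spin, 2 h ambient incubation.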
TDP1 block: TDP1 (human) enzyme inhibition; Q9NUW8; recombinant TDP1, AlphaScreen DNA substrate cleavage; Potency, µM (doses to about 130 µM), usual class: inhibitors; 0.28% of 350,000 active; AID 485290; note: nearly all actives have a fitted effect of over 40% in size
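Signal: AlphaScreen proximity between streptavidin donor and anti-FITC acceptor beads on intact substrate. Reaction: Tdp1 1 nM, substrate 15 nM final, 5 min RT after 15 min compound preincubation.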
PLK1 PBD inh: inhibitors of human PLK1 polo-box domain binding; Plk1 PBD binding of FITC phosphopeptide, fluorescence polarization; 2.8% of 360,000 active; Potency, µM, usual class: inhibitors; note: series mostly up to about 57 µM; nearly all actives have a fitted effect of over 65% in size
Pin1 inhibitor: inhibitors of human Pin1. Q13526. Pin1 FP peptide displacement, HiFluor488, 10 min. Potency, µM (top dose mostly 115 µM), hits mostly inhibitors. 0.009% of 390,000 active. AID 504891; active = well fitted inhibition curve with a large enough effect in the polarisation, with a control signal flat, not every such curve was filed as active; inconclusive = small, poorly fitted or top-dose-only effect, or effect the other way, or a change in a side signal; inactive = no such curve, though single readings can be large or run the other way; the % refers to the polarisation
Tb PFK block: T. brucei PFK enzyme inhibition; Potency, µM (doses to about 57.5 µM), hits mostly inhibitors; O15648; 0.17% of 330,000 active; T. brucei PFK, ADP-Glo luminescence; note: nearly all actives have a fitted effect of over 60% in size
Target sequence (O15648 whole entry, looked up): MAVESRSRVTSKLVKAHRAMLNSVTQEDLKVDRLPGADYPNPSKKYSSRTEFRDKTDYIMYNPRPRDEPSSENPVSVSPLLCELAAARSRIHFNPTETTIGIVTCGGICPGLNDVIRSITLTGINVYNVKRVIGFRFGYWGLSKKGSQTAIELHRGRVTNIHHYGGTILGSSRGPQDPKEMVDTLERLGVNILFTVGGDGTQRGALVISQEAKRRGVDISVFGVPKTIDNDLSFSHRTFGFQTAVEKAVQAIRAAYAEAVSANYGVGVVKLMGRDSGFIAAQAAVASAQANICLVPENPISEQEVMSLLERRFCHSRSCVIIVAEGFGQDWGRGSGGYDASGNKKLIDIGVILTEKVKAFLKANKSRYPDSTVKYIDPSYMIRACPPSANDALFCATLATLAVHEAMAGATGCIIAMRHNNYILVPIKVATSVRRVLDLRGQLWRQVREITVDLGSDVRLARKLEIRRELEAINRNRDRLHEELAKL
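PFK 1.25 nM, F6P 0.5 mM, ATP 0.1 mM, 0.1 M TEA pH 8.0, 5 mM MgCl2, 0.01% Tween20, 0.1% BSA; 45 min RT. ADP-Glo readout. qHTS titration up to 57 uM; curves fitted, compounds curve-classed.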
S-ASM inh: inhibitors of human secretory acid sphingomyelinase; AID 504937; placental ASM, HMU-PC fluorogenic substrate, 60 min; 0.006% of 340,000 active; Potency, µM (series often up to 57.5 µM), most hits filed as inhibitors
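Fluorescence read-out (Ex 386 nm, Em 447 nm) after stopping the reaction at pH 10. Enzyme: ASM from human placenta; substrate HMU-PC0, 9 uM final; 60 min, 37 °C. Compound preincubation 10 min, ambient temperature.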
Hits are given with their value; n = inactive; u = inconclusive; x = not tested or not shown. Unless noted, calls come from the whole dose curve; as a rule, active = well fitted curve in the direction sought with a large enough effect; inconclusive = small, poorly fitted or top-dose-only effect, or another doubt; inactive = no such curve, though single readings can be large; an effect the other way counts as inactive or inconclusive.

SMILES	VDR inhibitor	TDP1 block	PLK1 PBD inh	Pin1 inhibitor	Tb PFK block	S-ASM inh
CCN(CC)C(=S)SCC(=O)NC12CC3CC(CC(C3)C1)C2	n	n	n	n	n	n
CC(C)C1(C)NC(c2ccc3c(c2)OCO3)=CC(c2ccccc2O)N1 (stereo unspecified)	n	n	x	n	x	x
CNC(=O)Oc1ccc2c(c1)C1(C)CCN(C)C1N2C (stereo unspecified)	x	n	x	x	x	x
O=C(CNC(=O)c1ccc(Cl)cc1)OC(C(=O)Nc1cc(C(F)(F)F)ccc1Cl)c1ccccc1 (stereo unspecified)	x	n	x	u	x	x
CCOc1ccc(/C=C/c2nc(C#N)c(NCCc3ccccc3)o2)cc1	n	n	x	n	x	x
CC(C)Sc1ccc(C(=O)Nc2ccc(F)cc2F)cn1	n	n	19µM	n	n	n
CN(C)Cc1cc(C(C)(C)C)c(O)c(C(C)(C)C)c1	n	n	10.6µM	n	n	n
COc1ccc(-c2nc(CCNC(=O)c3c(F)cccc3Cl)cs2)cc1	n	n	x	n	x	x
C=CCN=c1sc(C(=O)OC)cc(=O)n1CC=C	u	n	30µM	n	n	n
COc1ccc(C2CC(=O)c3cc(-c4nc(-c5ccc(Cl)cc5)c(C)s4)c(=O)[nH]c3C2)cc1 (stereo unspecified)	n	n	x	n	x	x
COc1ccc(C(CC(=O)N2CCCC2)c2c(OC)cc(OC)c3c(-c4ccccc4)cc(=O)oc23)cc1 (stereo unspecified)	n	7.9µM	u	u	n	n
Cc1ccc(CNC(=O)c2ccc(-n3cccc3)cc2)cc1	n	12.6µM	u	u	n	n
COc1ccc(-n2cccc2/C=C/[N+](=O)[O-])cc1	u	n	27µM	n	n	n
CCOC(=O)c1ccccc1NC(=O)Cn1c(=O)n(Cc2ccc(C(=O)NCc3ccc4c(c3)OCO4)cc2)c(=O)c2ccccc21	n	n	x	n	x	x
CC(=O)N1c2ccc(S(=O)(=O)N3CCC(C(=O)Nc4cccc(C)c4C)CC3)cc2CC1C (stereo unspecified)	n	n	23.8µM	n	n	n
CCC(=O)N1CCCc2cc(S(=O)(=O)Nc3ccc(C)c(C)c3)ccc21	n	n	x	n	x	x
CC(C)c1ccc(NC(=O)[C@H]2O[C@@H]3OC(C)(C)O[C@@H]3[C@H]3OC(C)(C)O[C@H]32)cc1	n	n	x	n	x	x
CC(C)NC(=O)c1sc2ncccc2c1-n1cccc1	n	n	x	n	x	x
COc1cc2sc3cc(NCCCN4CCOCC4)ccc3c(=O)c2cc1OC	n	n	n	u	n	n
CC(=O)Nc1ccc2c(c1)C(=O)c1ccccc1C2=O	n	n	n	n	n	n
COc1cccc(C2CC(c3ccc(Cl)cc3)n3nc(N)nc3N2)c1 (stereo unspecified)	u	n	21µM	n	n	n

Screens deposited in PubChem by National Center for Advancing Translational Sciences (NCATS).
